Assay results from PubChem BioAssay AID652154 (Broad Institute, 2013).
Among all 360,000 compounds or so, about 4,200 (1.2%) were called active.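 Rule for the calls: active = mean replicate inhibition at least 60% with every replicate also reaching 60%; inconclusive = only one of the two criteria is met; inactive = mean below 60% and not all replicates reaching 60%.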 The full list was thinned out, with actives kept by preference.

Assay: inhibitors of PAX8-driven TPO luciferase reporter, primary screen, RMG-I cells, single concentration (AID 652154);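 note: luciferase light reporting Pax8 driven TPO promoter activity; plate controls were median of neutral control wells for no effect and mitoxantrone controls for full effect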
Details: SteadyGlo, 24 h, at 12.6 µM, stronger effect = higher value

inhibition, inactive:
CCCNC(=O)N1C[C@H]2[C@@H](c3ccccc31)[C@@H](CO)N2C(=O)NCCC -23.2%
COc1ccc(CN(C)C[C@@H]2OCCCC[C@@H](C)Oc3ccc(NC(=O)Nc4ccc(OC)cc4)cc3C(=O)N([C@@H](C)CO)C[C@@H]2C)cc1 -12.3%
O=C(C(=O)N1CCC(CNC(=O)c2cccnc2Cl)CC1)c1cccs1 -11.9%
Cc1cccc(-c2ccc([C@@H]3[C@H]4CN(C(=O)c5ccccc5)CC(=O)N4[C@H]3CO)cc2)c1 23.1%
C[C@@H]1CCCCO[C@@H](CN(C)C(=O)CCC(F)(F)F)[C@@H](C)CN([C@H](C)CO)C(=O)c2cc(NC(=O)Nc3ccccc3)ccc2O1 -44.3%
O=C(C[C@@H]1C[C@@H]2c3cc(NC(=O)NC4CCCC4)ccc3O[C@@H]2[C@@H](CO)O1)NCc1ccccc1 -4.64%
OC[C@H]1[C@@H](c2ccc(-c3ccccc3F)cc2)[C@@H]2CN(Cc3ccncc3)CCCCN12 17.2%
O=C(c1cccnc1)N1CC[C@H]2[C@H](CO)Nc3ccc(-c4ccc(F)cc4)cc3[C@H]21 1.77%
O=C(C[C@H]1CC[C@H]2[C@@H](COC[C@@H](O)CN2Cc2cccc(C(F)(F)F)c2)O1)NCc1ccncc1 -1.84%
C[C@H](CO)N1C[C@H](C)[C@H](CN(C)Cc2ccncc2)Oc2ccc(NS(=O)(=O)c3ccc(F)cc3)cc2CC1=O 6.06%
Cc1cc(=O)c2ccc(NC(=O)c3ccccc3)cc2[nH]1 -7.38%
Cc1cccc(NC(=O)C2CCN(S(=O)(=O)c3cccc4cccnc34)CC2)c1 11.9%
Cc1ccc(-c2cc(C(=O)N/N=C/C=C/c3ccccc3)n[nH]2)o1 47.7%
CCCN1C[C@@H](C)[C@@H](OC)CN(C)C(=O)c2cc(NC(=O)Nc3cccc(F)c3)ccc2OC[C@@H]1C 13.5%
C[C@H]1CN([C@@H](C)CO)S(=O)(=O)c2ccc(C#CCN(C)C)cc2O[C@H]1CN(C)C(=O)c1ccccc1F -3.76%
COc1cc2c(cc1OC)CN(C(=O)c1cc(S(=O)(=O)N3CCCCC3)ccc1Cl)CC2 -3.73%
O=C(C(=O)N1CCC(CNS(=O)(=O)Cc2ccccc2)CC1)c1cc2ccccc2o1 10%
N#Cc1c(NC(=O)C2CC(Cl)=CCC2C(=O)O)sc2c1CCCCC2 (configuration not stated) -9.86%
N#C[C@@H]1[C@@H](c2ccc(C3=CCCC3)cc2)[C@@H](CO)N1C(=O)C1CCCC1 3.84%
C[C@@H]1CCCCO[C@H](CN(C)CC2CCCCC2)[C@H](C)CN([C@H](C)CO)C(=O)c2cc(NS(=O)(=O)c3ccc(F)cc3)ccc2O1 53.6%
CCCNC(=O)Nc1ccc2c(c1)C(=O)N(C)C[C@@H](OC)[C@H](C)CN(C(=O)C1CCCCC1)[C@H](C)CO2 12.3%
O=C(C1CCC1)N1C[C@H]2[C@@H](c3ccccc31)[C@@H](CO)N2C(=O)c1ccccc1F 5.48%
C[C@@H]1CN([C@H](C)CO)C(=O)c2c(c3ccccc3n2C)-c2ccccc2CO[C@H]1CN(C)S(=O)(=O)c1ccccc1F 40.5%
COc1ccc(NC(=O)N(C)C[C@H]2Oc3ccc(NS(=O)(=O)c4ccc(C)cc4)cc3C(=O)N([C@@H](C)CO)C[C@H]2C)cc1 2.38%
C[C@@H]1CN([C@H](C)CO)C(=O)c2cc(NC(=O)c3ccncc3)ccc2O[C@@H]1CN(C)C(=O)Nc1ccc(F)cc1 -12.7%
O=C(C[C@H]1CC[C@@H]2[C@H](COC[C@@H](O)CN2Cc2cc(F)cc(F)c2)O1)NC1CCC1 4.75%
COc1cccc(CN(C)C[C@H]2OCc3ccccc3-c3c(n(C)c4ccccc34)C(=O)N([C@@H](C)CO)C[C@@H]2C)c1 11%
CCCN(C)C[C@H]1Oc2cc(C#CCC3CCCC3)ccc2S(=O)(=O)N([C@@H](C)CO)C[C@@H]1C 2%
CCCC#Cc1cnc2c(c1)C(=O)N([C@@H](C)CO)C[C@@H](C)[C@@H](CN(C)C(=O)c1ccccc1)O2 8.32%
COc1ccc(S(=O)(=O)Nc2ccc3c(c2)C(=O)N([C@@H](C)CO)C[C@H](C)[C@@H](CN(C)S(=O)(=O)c2ccc(C)cc2)OCCCC[C@@H](C)O3)cc1 31.9%
Cc1ccc(N)cc1CN1CCN(c2ncc(Cc3ccccc3)cn2)CC1 -0.199%
CCC(=O)Nc1ccc2c(c1)C(=O)N(C)[C@@H]1CC[C@@H](CC(=O)Nc3cccc(OC)c3)O[C@@H]1CO2 8.78%
CCC(=O)N(C)C[C@H]1[C@H](c2ccc(C3=CCCCC3)cc2)[C@@H](CO)N1C(C)=O -0.343%
O=C(Nc1ccccc1F)N1CC(=O)N2[C@@H](CO)[C@H](c3ccc(C#CC4CCCC4)cc3)[C@@H]2C1 11.2%
C[C@H](CO)N1C[C@H](C)[C@H](CN(C)C(=O)Nc2ccc3c(c2)OCO3)Oc2ccc(NS(=O)(=O)c3ccc(Cl)cc3)cc2CC1=O -20.9%

inhibition, active:
C[C@@H]1CN([C@@H](C)CO)C(=O)Cc2cc(NS(=O)(=O)c3ccc(Cl)cc3)ccc2O[C@H]1CN(C)Cc1ccc(C(F)(F)F)cc1 84.5%
Cc1ccc(C)c(N2CCN(C(=O)CCCCCn3c(=S)[nH]c4ccc(N5CCOCC5)cc4c3=O)CC2)c1 95%
N#Cc1c(NC(=O)CCCl)sc2c1CCCCC2 60.9%
CCOc1ccccc1NC(=O)Cn1nnc(C(=O)NCc2cccs2)c1N 68.5%
C[C@@H]1CCCCO[C@@H](CN(C)Cc2ccc(C(F)(F)F)cc2)[C@H](C)CN([C@H](C)CO)C(=O)c2cc(NS(=O)(=O)c3ccc(F)cc3)ccc2O1 104%
COc1ccc(S(=O)(=O)Nc2ccc3c(c2)C(=O)N([C@@H](C)CO)C[C@H](C)[C@H](CN(C)Cc2ccc(C(F)(F)F)cc2)OCCCC[C@@H](C)O3)cc1 94.8%
